Test results taken from PubChem BioAssay (NCI).
Where “and” joins values, the source holds several entries; their conditions need not be identical. Equal entries are not always repeated. This is part of a sample that, as a whole, favours compounds with a hit. Of some 83,000 tested, about 20% had one in any assay.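 Growth was measured after 48 h exposure to one concentration of compound in 96-well plates. Values under 10 count as active.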 Values without a mark were called inactive. Calls of active or inactive are those of the source.

System: MDA-MB-468 breast
Assay: NCI-60 one-dose screen, 48 h (100 = growth as untreated, 0 = no growth, -100 = all killed)
Settings: 10 µM unless noted

Row | Structure (SMILES) | growth
1 | CC(=O)/C=C/c1ccc2c(c1)OCO2 | 96.6%
2 | C=CC[Se]C(=O)c1ccccc1OC(C)=O | -16.6% (active)
3 | O=C(CCCc1ccc(N(CCCl)CCCl)cc1)OCc1ccccc1 | 87%
4 | CN1C(=O)NC(=O)C(N=Nc2ccc(Cl)cc2)C1=O (stereo not given) | 90.4%
5 | Nc1ccc2c(c1)oc1ccccc12 | 92.6%
6 | COc1ccc(C(O)(C(=O)O)c2ccc(OC)cc2)cc1 | 104%
7 | CCCCCCCC(=O)OCC/C=C/C1OC1C1OC(=O)/C=C\C=C\c2nc(oc2C)/C=C(/C)CCC2OC2C1OC(=O)NC(C)=O (stereo not given) | -51.1% (active)
8 | C/C1=C/C(=O)O[C@@H]2C[C@@H](CC[C@H](C)/C=C\C=C\CC1)O[C@@](O)([C@@H]1CSC(=O)N1CO)C2 | 10.3%
9 | CC(C)(C)N(Cc1ccccc1)N=O | 93.2%
10 | CC[C@]12C=CCN3CC[C@@]4(c5ccc(OC)cc5N(C)[C@H]4[C@@](O)(C(=O)OC)[C@@H]1OC(=O)CCCC[P+](c1ccccc1)(c1ccccc1)c1ccccc1)[C@@H]32 | -63.9% (active)
11 | OCCCCCNC1CCCCC1 | 97.6%
12 | O=C1CNC(c2ccccc2)c2cc(Cl)ccc2N1 (stereo not given) | 104%
13 | COc1cc(C)c(-c2ccc(OC)c(=O)cc2C)c(OC)c1OC | 33.8% and 77.1%
14 | CC1=C(CCCNS(C)(=O)=O)C2=C(C)C3(CC3)[C@@](C)(O)C(=O)C2=C1 | -80.9% (active)
15 | N#CC(C#N)=C(C#N)C#N | 102%
16 | CCC(O)(CN)c1ccccc1 (stereo not given) | 101%
17 | Cc1cccc(N(C)c2cccc3c2C(=O)[Se]C3)c1C | 16.9%
18 | Fc1ccc2c(c1)c(-c1nc(-c3c[nH]c4ncccc34)cs1)cn2CCCCN1CCCCC1 | -56.6% (active)
19 | COC(=O)[C@H](Cc1ccccc1)NC(=O)c1csc([C@@H](C[C@H](C(C)C)N(C)C(=O)[C@@H](NC(=O)[C@H]2CCCCN2C)C2CC2)OC(C)=O)n1 | -3.15% (active)
20 | Cc1c(O)c(CN(CCCl)CCCl)cc(CN(CCCl)CCCl)c1O | 84.4%

Row | Structure (SMILES) | growth
21 | Clc1ccc(N2COOC3(OOC2)C2CC4CC(C2)CC3C4)cc1 | 65.3%
22 | CC[C@H](C)[C@H](NC(=O)[C@H]1CCCCN1C)C(=O)N(C)[C@H](CC(=O)c1nc(C(=O)N[C@@H](Cc2ccccc2)C[C@H](C)C(=O)O)cs1)C(C)C | 62.3%
23 | Oc1c(I)cc(I)cc1I | 102%
24 | CNC(C)Cc1ccccc1 (stereo not given) (tested in a mixture with another compound) | 91.3%
25 | Cc1cc(-c2nc3cc(F)ccc3[se]2)cc(F)c1N | -39% (active)
26 | Cc1cc(N(CCCl)CCCl)ccc1C=Nc1cccnc1 | -74.8% (active)
27 | CC(C)=CCc1c(O)c(C(=O)CC(C)C)c(O)c2c(-c3ccccc3)cc(=O)oc12 | 23.1%
28 | C[N+]1(C)CCCC1c1cccnc1 (stereo not given) | 101%
29 | CC1CCCC(C[N+](C)(C)C)C1=O (stereo not given) | 97.3%
30 | CCOC(=O)c1cncn1C(C)c1ccccc1 (stereo not given) | 97.6%
31 | C[C@@H]1O[C@@H](O[C@H]2CC[C@@]3(C)[C@H](CCC4[C@@H]3C(O)C[C@]3(C)[C@@H](c5ccc(=O)oc5)CC[C@]43O)C2)[C@H](O)[C@H](O)[C@H]1O (stereo not given in full) | -59.8% (active)
32 | CCOC(=O)[C@@H](C)C[C@H](Cc1ccccc1)NC(=O)c1csc([C@@H](C[C@H](C(C)C)N(C)C(=O)CNC(=O)[C@H]2CCCCN2C)OC(C)=O)n1 | 28%
33 | CCCCCN(CCCCC)CC(O)c1cc(Cl)ccc1OC (stereo not given) | 57.7%
34 | COc1ccc(N(CC(=O)NCCC[Te]c2ccccc2)C(=O)c2ccccc2)cc1 | 97.2%
35 | CCOC(=O)C1(c2ccccc2)CCN(CC(=O)c2ccc(NC(C)=O)cc2)CC1 | 110%
36 | CCOC(=O)CCN(C)C1=Nc2ccc(Cl)cc2C(c2ccccc2)=[N+]([O-])C1 | 93.7%
37 | CCCc1cc(O)c2c3c(c(=O)oc2c1)CN(C)CC3 | -3.7% (active)
38 | Cc1cc([N+](=O)[O-])c2ccccc2[n+]1[O-] | -55.7% (active)
39 | c1ccc2nc(OCCN3CC3)ccc2c1 | 69.3%
40 | CCCCCCCOC(C(=O)OCCN(CC)CC)(c1ccccc1)c1ccccc1 | 79.7%
